Assay results published in PubChem BioAssay (NCATS).
Records with an inconclusive call do not appear. Entries that show only a call come without a potency. A number with no mark means an inactive call. Calls of active or inactive are those of the source. Calls come from the whole dose curve; as a rule, active = well fitted inhibition curve with a large enough effect; inconclusive = small, poorly fitted or top-dose-only effect; inactive = no such curve, though single readings can be large or run the other way.

Columns and labels:
[1] = system: Zika virus NS2B-NS3 protease (unlinked complex); experiment: Primary screen GU Rhodamine qHTS for Zika virus inhibitors: Unlinked NS2B-NS3 protease assay (AID 1347159); note: nearly all actives have a fitted effect of over 60% in size
Outline: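 Compounds, tested up to 114 microM, were incubated for 15 minutes with 25 nM unlinked NS2B-NS3 protease at pH 8.0. Cleavage of 1.5 microM Rhodamine110 substrate was then followed by fluorescence for 15 minutes.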

[2] = system: Zika virus NS2B-NS3 protease (linked construct); experiment: Primary screen NINDS Rhodamine qHTS for Zika virus inhibitors (AID 1347160); note: nearly all actives have a fitted effect of over 55% in size
Outline: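 Percent inhibition, normalized to uninhibited and enzyme-free controls, is fitted to a 4-parameter Hill equation. Fluorescence change comes from a 15-min cleavage of 1.5 microM bis-peptide Rhodamine110 substrate by 25 nM linked NS2B-NS3 at room temperature.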
Potency is the fitted concentration of half-maximal effect.

SMILES: CCC(=O)N[C@@H]1Cc2ccccc2[C@H](c2ccccc2)C1
- Potency [1]: inactive
- Potency [2]: inactive

SMILES: CCc1nc(C(N)=O)c(Nc2ccc(N3CCC(N4CCN(C)CC4)CC3)c(OC)c2)nc1NC1CCOCC1
- Potency [1]: inactive
- Potency [2]: inactive

SMILES: COc1ccc(C2=CC(=O)OC2Cc2ccc(O)cc2)c(O)c1 (stereo not given)
- Potency [1]: inactive
- Potency [2]: inactive

SMILES: Cc1cc(O)c(C(C)C)cc1O[C@@H]1O[C@H](CO)[C@@H](O)[C@H](O)[C@H]1O
- Potency [1]: inactive
- Potency [2]: inactive

SMILES: COc1ccc2c(c1)OC[C@]1(O)c3cc4c(cc3O[C@H]21)OCO4
- Potency [1]: inactive
- Potency [2]: inactive

SMILES: CC1OC(OC2C(CO)OC(OCC3OC(OC(=O)C45CCC(C)(C)CC4C4=CCC6C7(C)CCC(OC8OC(C(=O)O)C(O)C(OC9OC(CO)C(O)C(O)C9O)C8O)C(C)(C)C7CCC6(C)C4(C)CC5)C(O)C(O)C3O)C(O)C2O)C(O)C(O)C1O (stereo not given)
- activity change, negative = inhibition [1]: 16.6% [at 19.1 µM]
- activity change, negative = inhibition [2]: 9.74% [at 10.7 µM]

SMILES: CC(=O)O[C@@H]1[C@H](O[C@@H]2O[C@H](CO)[C@@H](O)[C@H](O)[C@H]2O)[C@@H](O[C@@H]2O[C@@H](C)[C@H](O)[C@@H](O[C@@H]3O[C@H](CO)[C@@H](O)[C@H](O)[C@H]3O)[C@H]2O)[C@H](OC(=O)C23CCC4(C)C(=CCC5C6(C)CC(O)C(O[C@@H]7O[C@H](C(=O)O)[C@@H](O)[C@H](O)[C@H]7O)C(C)(C(=O)O)C6CCC54C)C2CC(C)(C)CC3O)O[C@@H]1C (stereo not given in full)
- activity change, negative = inhibition [1]: 7.44% [at 19.1 µM]
- activity change, negative = inhibition [2]: 3.1% [at 10.7 µM]

SMILES: CN(C)C/C=C/C(=O)Nc1ccc(C(=O)Nc2cccc(Nc3ncc(Cl)c(-c4c[nH]c5ccccc45)n3)c2)cc1
- Potency [1]: inactive
- Potency [2]: inactive

SMILES: C[C@@H]1CC[C@]2(C(=O)O[C@@H]3O[C@H](CO)[C@@H](O)[C@H](O)[C@H]3O)CC[C@]3(C)C(=CCC4[C@@]5(C)C[C@@H](O)[C@H](O)C(C)(C)C5CC[C@]43C)C2[C@]1(C)O (stereo not given in full)
- Potency [1]: inactive
- Potency [2]: inactive

SMILES: CC1(C)CC2C(O)C3=C(CC(C)(O)C2C1)C(=O)OC3O (stereo not given)
- Potency [1]: inactive
- Potency [2]: inactive

SMILES: O=c1ccn(C2OC(CO)C(O)C2O)c(=O)[nH]1 (stereo not given)
- Potency [1]: inactive
- Potency [2]: inactive

SMILES: CC12CC34C=CC(=O)C(C)(CCC(=O)O)C3C(CC1C4)O2 (stereo not given)
- Potency [1]: inactive
- Potency [2]: inactive

SMILES: COc1cc(N2CCC(O)CC2)ccc1Nc1cc(Nc2ccccc2S(=O)(=O)C(C)C)c2cc[nH]c2n1
- Potency [1]: inactive
- Potency [2]: inactive

SMILES: CC1(C)CCCC2(C)C3=C(C(=O)OC3O)C(O)CC12 (stereo not given)
- Potency [1]: inactive
- Potency [2]: inactive

SMILES: COc1cc2c(cc1OC)CN(C(=O)[C@@H](NCc1ccncc1)C(C)(C)C)CC2
- Potency [1]: inactive
- Potency [2]: inactive

SMILES: CO[C@@H](Cc1ccc(OCCc2nc(-c3ccccc3)oc2C)c2ccsc12)C(=O)O
- Potency [1]: 17.8 µM (active)
- Potency [2]: 12.6 µM (active)

SMILES: NC(=O)c1ccc(OCC2NC(=O)C3CCCN3C2=O)cc1 (stereo not given)
- Potency [1]: inactive
- Potency [2]: inactive

SMILES: C=C1C(=O)O[C@H]2[C@H]1[C@@H](OC(=O)C(C)CO)C[C@@]1(C)[C@H](O)CCC(=O)[C@H]21 (stereo not given in full)
- Potency [1]: inactive
- Potency [2]: inactive

SMILES: COC1=CC(=O)O[C@@H](CCc2ccccc2)[C@@H]1O
- Potency [1]: inactive
- Potency [2]: inactive

SMILES: CCOC(=O)[C@H](CCc1ccccc1)CC1(C(=O)N[C@H]2CCc3ccccc3N(CC(=O)O)C2=O)CCCC1
- Potency [1]: inactive
- Potency [2]: inactive

SMILES: CC1C(=O)CC2C3C(O)CC(C(=O)O)C12CC3(C)C (stereo not given)
- Potency [1]: inactive
- Potency [2]: inactive

SMILES: C=C1CC23CC1(O)CCC2C1=CC2OC(=O)C(C)(C2O)C1C3C(=O)O (stereo not given)
- Potency [1]: inactive
- Potency [2]: inactive

SMILES: CC1CCC2(C)C(CC(O)C(O)C23CO3)C1(C)CCC1=CC(=O)OC1O (stereo not given)
- Potency [1]: inactive
- Potency [2]: inactive

SMILES: c1nc(NC2CCCCCC2)c2cc(CNC[C@H]3CCCO3)sc2n1
- Potency [1]: inactive
- Potency [2]: inactive

SMILES: Cc1ccc(C(=O)Nc2ccc(Oc3cc4cnn(C)c4cc3-c3cn[nH]c3)c(F)c2)c(=O)n1-c1ccc(F)cc1
- Potency [1]: inactive
- Potency [2]: inactive

SMILES: CC(C)[C@@H](C)/C=C/[C@@H](C)[C@H]1CC[C@H]2C3=CC=C4C[C@@H](O)CC[C@]4(C)[C@H]3CC[C@]12C
- Potency [1]: inactive
- Potency [2]: inactive

SMILES: CC(C)[C@H]1CCC(CO)=C[C@@H]1/C=C(\CO)C(=O)O
- Potency [1]: inactive
- Potency [2]: inactive

SMILES: COC(=O)C1=COC(O[C@@H]2O[C@H](CO)[C@@H](O)[C@H](O)[C@H]2O)/C(=C\COC(=O)c2ccc(OC3OC(CO)C(O)C(O)C3O)c(OC)c2)C1CC(=O)OCCc1ccc(O)cc1 (stereo not given in full)
- Potency [1]: inactive
- Potency [2]: inactive

SMILES: FC(F)(F)c1cc(C(F)(F)F)c2ccc3nc(-c4nnco4)cn3c2n1
- Potency [1]: inactive
- Potency [2]: inactive

SMILES: CCNC(=O)CCC/C=C\C[C@@H]1[C@@H](/C=C/C(O)CCc2ccccc2)[C@@H](O)C[C@@H]1O (stereo not given in full)
- Potency [1]: inactive
- Potency [2]: inactive
